Measured values from PubChem BioAssay AID743445 (Broad Institute, 2014).
In all, about 310,000 compounds went through this assay and about 1,700 (0.55%) were called active. No stated cut-off is given here; in the data, active means inhibition above about 50%; inactive means the rest. Shown is part of a subset that was picked to be rich in actives.

What follows are compounds tested against Histone-lysine N-methyltransferase NSD2 (Homo sapiens) (UniProt O96028) (assay: blockers of NSD2 lysine methylation activity – biochemical, AlphaScreen, single concentration, set 2, primary screen (AID 743445)). Conditions: NSD2 peptide methylation, 120 min, at 12.5 µM, hits give high values.
Sequence of Histone-lysine N-methyltransferase NSD2 (Homo sapiens) (O96028 whole entry, looked up): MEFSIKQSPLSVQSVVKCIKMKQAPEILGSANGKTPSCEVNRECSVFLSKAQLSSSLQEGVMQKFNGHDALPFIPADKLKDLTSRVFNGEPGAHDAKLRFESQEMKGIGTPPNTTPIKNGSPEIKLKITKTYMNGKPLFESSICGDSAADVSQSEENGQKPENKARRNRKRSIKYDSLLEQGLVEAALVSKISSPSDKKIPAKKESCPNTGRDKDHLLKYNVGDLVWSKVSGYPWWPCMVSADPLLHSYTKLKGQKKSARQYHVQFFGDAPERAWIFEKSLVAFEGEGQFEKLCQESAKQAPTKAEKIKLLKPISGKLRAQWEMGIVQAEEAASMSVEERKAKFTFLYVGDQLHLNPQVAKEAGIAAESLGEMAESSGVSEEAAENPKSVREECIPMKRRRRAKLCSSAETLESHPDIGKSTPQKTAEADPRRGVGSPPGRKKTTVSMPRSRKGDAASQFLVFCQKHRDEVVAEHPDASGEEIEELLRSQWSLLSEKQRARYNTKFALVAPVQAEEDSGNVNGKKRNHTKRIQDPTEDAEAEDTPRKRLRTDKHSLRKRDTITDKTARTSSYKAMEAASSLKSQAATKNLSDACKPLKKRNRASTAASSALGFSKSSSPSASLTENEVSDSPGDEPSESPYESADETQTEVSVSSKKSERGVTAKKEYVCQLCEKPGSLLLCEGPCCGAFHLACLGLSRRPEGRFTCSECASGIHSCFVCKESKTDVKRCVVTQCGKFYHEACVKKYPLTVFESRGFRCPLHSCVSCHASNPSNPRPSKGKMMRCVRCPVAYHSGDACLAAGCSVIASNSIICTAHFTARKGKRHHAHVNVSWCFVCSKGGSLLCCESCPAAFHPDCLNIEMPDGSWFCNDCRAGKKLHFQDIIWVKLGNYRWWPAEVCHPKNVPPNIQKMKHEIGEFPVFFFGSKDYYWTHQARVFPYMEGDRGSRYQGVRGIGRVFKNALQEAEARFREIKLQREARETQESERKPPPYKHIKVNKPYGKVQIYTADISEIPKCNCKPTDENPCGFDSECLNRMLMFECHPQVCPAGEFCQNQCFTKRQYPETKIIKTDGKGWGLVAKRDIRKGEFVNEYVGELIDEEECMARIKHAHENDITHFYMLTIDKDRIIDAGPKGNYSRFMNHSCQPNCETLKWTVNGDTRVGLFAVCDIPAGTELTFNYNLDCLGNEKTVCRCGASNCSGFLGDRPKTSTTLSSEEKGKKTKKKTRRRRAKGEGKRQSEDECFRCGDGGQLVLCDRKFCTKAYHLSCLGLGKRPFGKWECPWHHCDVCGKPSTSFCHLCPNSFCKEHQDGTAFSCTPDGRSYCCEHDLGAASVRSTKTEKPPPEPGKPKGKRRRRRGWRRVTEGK

SMILES | inhibition
O=C(Nc1cccnc1Cl)c1cc(-c2cccc(Cl)c2)on1 | -7.36% (inactive)
COc1ccc(-c2cc(-c3nnc(SCC(=O)Nc4cccc5ccccc45)n3N)[nH]n2)cc1 | -2.83% (inactive)
Cc1cc(NS(=O)(=O)c2ccc(NC(=O)CSc3nnc(SCc4ccc(F)cc4)s3)cc2)nc(C)n1 | 1.71% (inactive)
COc1cc(C(=O)Nn2c(O)c(C3=c4ccccc4=NC3=O)sc2=S)ccc1O | 51.8% (active)
Cc1[nH][nH]c(=O)c1C(c1ccc(-c2ccc(Cl)cc2)o1)c1c(C)[nH][nH]c1=O | 105% (active)
O=C(NN=Cc1ccc(N2CCOCC2)cc1)c1cc2ccccc2cc1O | -0.134% (inactive)
C/C(=N\O)C1(C)N(O)C(C)(C)C(c2ccc(Br)cc2)=[N+]1[O-] (configuration not stated) | -1.39% (inactive)
CC(=O)Nc1ccc(S(=O)(=O)Nc2ccc(N3CCCCC3)cc2)cc1 | 11.4% (inactive)
O=C(NCc1ccccc1)[C@@H]1CCCN1C(=O)[C@@H](NS(=O)(=O)c1ccc(F)cc1F)C1CCCCC1 | -1.37% (inactive)
CC(=O)c1c(C)[nH]c(C(=O)NCCCN2CCCC2)c1C | 7.16% (inactive)
Cc1sc2ncnc(SCC(=O)NC3CCS(=O)(=O)C3)c2c1C (configuration not stated) | -1.67% (inactive)
COC(=O)c1nc(NC(=O)c2ccccc2)n[nH]1 | 64.1% (active)
CC1(Oc2ccc(Cl)cc2)CCN(Cc2csc3ccccc23)C1 (configuration not stated) | -2.85% (inactive)
COC(=O)c1c(-c2cccs2)csc1NC(=O)CSc1ncnc2sc(C)c(C)c12 | -3.04% (inactive)
O=C(NC1CCCCC1)c1ccc(-c2ccc(Cl)cc2)o1 | -1.75% (inactive)
Cc1ccnc(N2CCC(C(=O)NC3CCCCCC3)CC2)n1 | 90.5% (active)

SMILES | inhibition
CCN1CCCC1CNC(=O)c1ccc2c(c1)NC(=O)/C(=C\c1ccccc1F)S2 (configuration not stated) | 21.8% (inactive)
COc1ccc(-n2c(SCC(=O)Nc3ccc4cn[nH]c4c3)nnc2-c2cccnc2)cc1 | 10.9% (inactive)
O=C1Nc2ccccc2OC1CC(=O)N1CCCCCCC1 (configuration not stated) | 4.5% (inactive)
CC(C)CSc1nnc(-c2cccnc2)n1Cc1ccccc1 | -2.26% (inactive)
COc1ccc(-n2c(SCC(=O)Nc3ccccc3-c3ccccc3)nnc2-c2cccnc2)cc1 | 3.15% (inactive)
O=C(Nc1ccc(Cl)cc1)C1Cc2c(-c3ccc4c(c3)OCO4)ccnc2O1 (configuration not stated) | -1.29% (inactive)
CC(=O)Nc1ccc(-c2ccnc3c2CC(C(=O)NC(C)C)O3)cc1 (configuration not stated) | -0.999% (inactive)
CCN(CC)S(=O)(=O)c1ccc(N2CCOCC2)c(NC(=O)C2COc3ccccc3O2)c1 (configuration not stated) | -0.001% (inactive)
Cc1[nH][nH]c(=O)c1C(c1ccc2c(c1)OCO2)c1c(C)[nH][nH]c1=O | 84.4% (active)
CC(=O)NC(c1ccccc1)c1nc(-c2cccc(C(C)C)c2)cs1 (configuration not stated) | 3.74% (inactive)
Cc1nc([N+](=O)[O-])cn1CC(=O)Nc1ccc(Cl)cc1 | -0.868% (inactive)
Cc1ccccc1-n1nc(C)c2cc(C(=O)NC3CC3)sc21 | 0.032% (inactive)
COc1cc(C(C)=O)ccc1OC(C)C(=O)Nc1ccc(S(=O)(=O)N2CCCC2)cc1 (configuration not stated) | -0.04% (inactive)
O=S(=O)(c1ccccc1)N1CCC(c2nc3ccccc3o2)CC1 | -2.44% (inactive)
COc1cccc(CSc2nnc(-c3cccnc3)n2Cc2ccccc2)c1 | 2.07% (inactive)
O=C(CN1CCC(O)(c2ccccc2)CC1)Nc1ccc2c(c1)OCCO2 | -3.29% (inactive)
